For 40 compounds, outcome and AC50 results are on record in PubChem BioAssay (EPA / NIEHS).

SMILES strings stand for the structures. The source made the active and inactive calls. How the source made its calls: active means hit-call score of the fitted dose curve at least 0.9, where 1 is the maximum; inactive means score below 0.9.

A short description of this assay: ATG_TA_CIS: Attagene CIS-FACTORIAL HepG2 Assay for human TA Basal Promoter (AID 2282964). The conditions noted are these: HepG2 Attagene CIS-factorial TA basal promoter reporter; actives raise or lower the signal. Here is the method:
ATG_CIS is a cell-based, multiplexed-readout assay that uses HepG2, a human liver cell line, with measurements taken at 24 hours after chemical dosing in a 24-well plate.ATG_TA_CIS is one of 52 assay component(s) measured or calculated from the ATG_CIS assay. It is designed to make measurements of mRNA induction, a form of inducible reporter, as detected with fluorescence intensity signals by Reverse transcription polymerase chain reaction (RT-PCR) and Capillary electrophoresis technology.Data from the assay component ATG_TA_CIS was analyzed into 1 assay endpoint. This assay endpoint, ATG_TA_CIS, was analyzed with bidirectional fitting relative to DMSO as the negative control and baseline of activity. Using a type of inducible reporter, measures of mRNA for gain or loss-of-signal activity can be used to understand the background control at the transcription factor-level as they relate to the gene . Furthermore, this assay endpoint can be referred to as a secondary readout, because this assay has produced multiple assay endpoints where this one serves a background control function. To generalize the intended target to other relatable targets, this assay endpoint is annotated to the background measurement intended target family, where the subfamily is internal marker.
Human liver HepG2 cells are transiently transfected with multiple reporter transcription units (MRTUs) in 6-well plates using FuGene 6 reagent (Roche; 3 ml FuGene/1 mg DNA). The MRTU constructs are regulated by a cis-regulating element (promoter). […] A major difference between the CIS and TRANS system is that in CIS activities of endogenous TFs are measured, whereas the TRANS assay evaluates changes in activities of exogenous, chimeric NR-Gal4 proteins. […] At the end of 24 hour incubation, total RNA was isolated using TriZol reagent (Invitrogen). The isolated RNA is then reverse-transcribed using oligo(dT) primer and Mo-MLV reverse transcriptase (Invitrogen) with DNAse I (Ambion) treatment for 30 min. The one-tenth of the produced cDNA was amplified by PCR using Taq DNA polymerase (Invitrogen) and two reporter sequence-specific primers. The PCR products were fluorescently labeled by primer extension with 6-arboxyfluorescein (6-FAM) 5'-labeled reporter sequence-specific primer (2 min at 95 C, 20 s at 68 C and 10 min at 72 C) and these products were digested with 5U of HpaI (New England Biolabs) for 2h at 37 C. The fragments were purified using Qiaquick PCR columns (Qiagen), analyzed on an ABI 3130xL genetic analyzer (Applied Biosystems) with peak positions identified by using a set of X-rhodamine (ROX)-labeled MapMarker1000 molecular weight standards (BioVentures). The raw capillary electrophoresis data was processed using Attagraph software (Attagene).
`CCCCCCCCc1ccc(Nc2ccc(CCCCCCCC)cc2)cc1`: the compound was called inactive. As for `CCCOC(=O)CCCCC(=O)OCCC`, the compound was classed as inactive.

Turning to `Cc1cnc(NC(=O)C2=C(O)c3ccccc3S(=O)(=O)N2C)s1`, the result was inactive. Still for that read-out and setting: the same measure for `C=C[Si](OC(C)=O)(OC(C)=O)OC(C)=O`: “inactive”. In the case of `OC1OCCOC1O` (stereo not given), the call was inactive. The same measure, in the same setting: the same measure for `Nc1ccc(N=Nc2ccccc2)c(N)n1`: “inactive”; for `COc1ccc(C(Cl)=C(c2ccc(OC)cc2)c2ccc(OC)cc2)cc1`: “inactive”; for `C=CC(=O)OCCOC1C2CCC1C1CC=CC12` (stereo not given): “inactive”. As for `CC(C)(C)C(=O)CCc1ccc(Cl)cc1`, the outcome was inactive. Consider `COc1ccc(-c2coc3cc(O)ccc3c2=O)cc1`, for which the compound was called inactive.

Consider `[Cl][Nd]([Cl])[Cl]`, for which the compound was called inactive. Regarding `C=C[Si](C)(C)O[Si](C)(C)C=C`, the result was inactive. On the same count and under the same terms, for `CCO[Si](C)(OCC)OCC` the value was “inactive”; for `Cc1ccc(OC(=O)CC(C)C)cc1`, “inactive”. In the case of `CC(C)(C)c1ccc(OC(=O)c2ccccc2O)cc1`, the result was inactive. As for `O=C(C(Cl)Cl)N1CCOC12CCCCC2`, the half-maximal activity concentration (AC50) was 12 µM (active).

`C1CN(SSN2CCOCC2)CCO1`: the result was inactive. On the same count and under the same terms, the same measure for `CCCCCCCCCCCCCCCC[n+]1ccccc1`: “inactive”; for `O=C1c2ccccc2C(=O)C1c1nc2ccccc2c(Br)c1O`: “inactive”. For `FC(F)=C(F)OC(F)(F)C(F)(F)C(F)(F)F`, the outcome was inactive. As to `CC(C)c1ccc(C=O)cc1`, the compound was called inactive. In the case of `C[Si](C)(CCCN)O[Si](C)(C)CCCN`, the outcome was inactive. Still for that read-out and setting: for `CCOC(=O)Cc1cccc2ccccc12` the value was “inactive”; for `C=CC(=O)OCCOC(=O)C=C`, “inactive”. For the compound `c1cc(N(CC2CO2)CC2CO2)ccc1OCC1CO1` (stereo not given), the call was inactive. For the compound `Cc1cccc(N)n1`, the compound was classed as inactive. `COC(=O)C1=C(C)NC(C)=C(C(=O)OCC(C)C)C1c1ccccc1[N+](=O)[O-]` (stereo not given): the result was inactive. Consider `CC(=O)OC(C)C`, for which the outcome was inactive. On to `COc1ccc([C@@H]2CC(=O)c3c(O)cc(O[C@@H]4O[C@H](CO[C@@H]5O[C@@H](C)[C@H](O)[C@@H](O)[C@H]5O)[C@@H](O)[C@H](O)[C@H]4O)cc3O2)cc1OC`, for which the compound was called inactive. In the case of `CC1=NN(c2cc(S(=O)(=O)O)ccc2Cl)C(=O)C1N=Nc1ccccc1` (stereo not given), the outcome was inactive. On the same count and under the same terms, the same measure for `CCN(CC#N)c1cccc(C)c1`: “inactive”; for `O=C(Nc1ccccc1)c1ccccc1O`: “inactive”; for `CCCCC(CC)CCC(CC(C)C)OS(=O)(=O)O` (stereo not given): “inactive”. On the same count and under the same terms, the same measure for `CCCCCCCCC(=O)OCC`: “inactive”. `C/C=C\C/C=C/CCCCCCCCOC(C)=O`: the half-maximal activity concentration (AC50) was 69.7 µM (active).

For the compound `CCCCCCCCCCOC(C)=O`, the compound was classed as inactive. On the same count and under the same terms, for `O=c1cc[nH]c(=S)[nH]1` the value was “inactive”. For `CC(=O)Oc1ccc(C)cc1`, the result was inactive. Still for that read-out and setting: for `Cc1ccc2c(c1)C(=O)c1ccccc1C2=O` the value was “inactive”. For the compound `Nc1nc2ccccc2[nH]1`, the result was inactive.
